From PubChem BioAssay (NCATS)
Inconclusive results are not listed. Activity calls are given as the source filed them. The call rests on the fitted dose curve; in most records, active means well fitted inhibition curve with a large enough effect; inconclusive means small, poorly fitted or top-dose-only effect; inactive means flat fitted curve, though single readings scatter.

tested on: HEK293; assay: Cytotoxic Profiling of Annotated Libraries Using Quantitative High-Throughput Screening (AID 1296008); conditions: Five cell lines viability, CellTiter-Glo ATP luminescence, 48-72 h; max response: hits give low values; further: nearly all actives have a fitted effect of over 60% in size
Method in brief: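 Cells exposed to compounds for 48 or 72 hr at 37 degrees Celsius. Viability read as ATP-coupled luminescence with CellTiter-Glo after 10 min at room temperature.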
On the % scale 0 is the no-effect control and ±100 the full control effect; potency means the concentration at half of the fitted maximal effect.

SMILES | Potency | max response | outcome
Cn1nnc(-c2ccc(-c3ccc(N4C[C@H](COP(=O)(O)O)OC4=O)cc3F)cn2)n1 | 0.58 µM (active) |  | 
CS(=O)(=O)c1ccc(-c2nnc(/C=C/c3nnc(-c4ccc(C#N)cc4)o3)n2-c2ccccc2Cl)nc1 | 11.6 µM (active) |  | 
O=C(O)/C=C/c1ccc(-c2ccc(O)c(C34CC5CC(CC(C5)C3)C4)c2)cc1 | 0.731 µM (active) |  | 
CC(Oc1cc(-n2cnc3ccc(CN4CCN(C)CC4)cc32)sc1C(N)=O)c1ccccc1C(F)(F)F (centres undefined) | 1.3 µM (active) |  | 
COc1c(/C=C/C(C)(C)O)ccc2c1C(=O)OCc1cc(C)cc(O)c1O2 |  | -114% (inactive) | 
N=c1nc2n(cc1F)C1OC(CO)C(O)C1O2 (centres undefined) | 5.17 µM (active) |  | 
C[C@@H]1C(=O)O[C@H](C)[C@H]1CC(=O)[C@](C)(O)[C@H]1CC[C@@]2(O)C3=CC(=O)[C@@H]4C[C@@H](O)[C@@H](O)C[C@]4(C)C3CC[C@]12C (some centres undefined) |  | -19.4% (inactive) | 
O=C(/C=C\n1cnc(-c2cc(C(F)(F)F)cc(C(F)(F)F)c2)n1)N1CC(F)(F)C1 | 1.3 µM (active) |  | 
CC(C)[N+]1(C)C2CCC1CC(OC(=O)C(CO)c1ccccc1)C2 (centres undefined) |  | -4.72% (inactive) | 
CO/N=C(/C(=O)N[C@@H]1C(=O)N2C(C(=O)O)=C(Cn3ccc(=N)n3CCO)CS[C@H]12)c1csc(N)n1 |  | -94.3% (inactive) | 
CN1c2ccccc2C(=O)N2CCC3c4ccccc4NC3C21 (centres undefined) | 2.55 µM (active) |  | 
CO[C@H]1C[C@@H]2CC[C@@H](C)[C@@](O)(O2)C(=O)C(=O)N2CCCC[C@H]2C(=O)O[C@H]([C@H](C)C[C@H]2CC[C@@H](OP(C)(C)=O)[C@H](OC)C2)CC(=O)[C@H](C)/C=C(\C)[C@@H](O)[C@@H](OC)C(=O)[C@H](C)C[C@H](C)/C=C/C=C/C=C/1C | 0.0064 µM (active) |  | 
CCCOc1ccc(-c2nc(OC)c3ccccc3n2)cc1 |  | 4.19% (inactive) | 
C[C@@H]1O[C@@H](O[C@H]2[C@H](O)[C@@H](O)[C@H](O[C@H]3[C@H](O[C@H]4CC[C@@]5(C)C(=CC[C@@H]6C5CC[C@]5(C)[C@@H]7[C@H](C[C@@H]65)O[C@]5(CC[C@@](C)(CO[C@@H]6O[C@H](CO)[C@@H](O)[C@H](O)[C@H]6O)O5)[C@H]7C)C4)O[C@H](CO)[C@@H](O)[C@@H]3O)O[C@@H]2CO)[C@H](O)[C@H](O)[C@H]1O (some centres undefined) | 1.23 µM (active) |  | 
CC1(C)CC(NC(=O)C(=O)Nc2ccc(Br)cc2)CC(C)(C)N1 | 4.11 µM (active) |  | 
CNC(=O)c1ccccc1Nc1nc(Nc2ccc3c(c2OC)CCC[C@@H](N2CCN(CCO)CC2)C3)ncc1Cl | 5.8 µM (active) |  | 
O=C(NCc1ccc(S(=O)(=O)c2cc(F)cc(F)c2)cc1)c1ccc2nccn2c1 | 0.0052 µM (active) |  | 
O=C1CCC(c2ccccc2)(C2CCN(Cc3ccc(I)cc3)CC2)C(=O)N1 (centres undefined) | 18.4 µM (active) |  | 
CC1(C)CCCC2(C)C1CC(=O)C13CC(CCC12)C(O)(CO)C3 (centres undefined) |  | 0.204% (inactive) | 
CNC(C)C(=O)NC(C(=O)N1CCCC1c1nc(C(=O)c2ccc(F)cc2)cs1)C1CCCCC1 (centres undefined) | 14.6 µM (active) |  | 

SMILES | Potency | max response | outcome
CC1=CC(=O)CC(C)(C)[C@H]1/C=C/C(CO)O[C@@H]1O[C@H](CO)[C@@H](O)[C@H](O)[C@H]1O (some centres undefined) |  | -4.12% (inactive) | 
O=C(OC1C=C(CO)C2C(OC3OC(CO)C(O)C(O)C3O)OC=CC12)c1ccc(O)cc1 (centres undefined) |  | -4.58% (inactive) | 
Cc1ncc(CCCN(C)C)cc1Nc1ncc2c(n1)-c1ccc(C(F)(F)F)cc1NC(=S)C2 |  | -92.5% (inactive) | 
COc1c(Nc2ncc(Cl)c(N[C@H]3[C@@H](C(N)=O)[C@@H]4C=C[C@H]3C4)n2)ccc2c1CC[C@@H](N1CCOCC1)CC2 | 3.66 µM (active) |  | 
Cc1c(CN2CCN(C(=O)C(C)O)CC2)sc2c(N3CCOCC3)nc(-c3cnc(N)nc3)nc12 (centres undefined) | 0.651 µM (active) |  | 
CCN1CCN(Cc2ccc(NC(=O)c3ccc(C)c(/C=C/c4cnc5[nH]ccc5c4OC)c3)cc2C(F)(F)F)CC1 | 1.46 µM (active) |  | 
CC(C)c1ccc(CO)cc1O[C@@H]1O[C@H](CO)[C@@H](O)[C@H](O)[C@H]1O |  |  | inactive
COc1cc(O)c2c(c1)C1=C[C@H](O)[C@@H](O)C[C@]1(C)OC2=O |  |  | inactive
COc1cc2ncnc(Nc3ccc(F)c(Cl)c3)c2cc1NC(=O)/C=C/CN1CCCCC1 | 7.31 µM (active) |  | 
CC(C)c1nc(-c2ccc(NC(=O)Nc3cccc(C(F)(F)F)c3)c3ccccc23)c2c(N)nccn12 | 6.51 µM (active) |  | 
CC(O)c1cc(C(=O)N[C@@H](C)Cn2ccc(-c3ccc(C#N)c(Cl)c3)n2)n[nH]1 (some centres undefined) | 18.4 µM (active) |  | 
COC1=CC(=O)CC(C)C12Oc1cc(OC)cc(O)c1C2=O (centres undefined) |  | 0.0359% (inactive) | 
CC1(C)CCC(C)(C)c2cc(C3(c4ccc(C(=O)O)cc4)OCCO3)ccc21 |  | -82.5% (inactive) | 
C[C@@H]1N[C@H]2N(C1=O)c1ccccc1[C@@]2(O)C[C@@H]1C(=O)N[C@@H](C)c2nc3ccccc3c(=O)n21 |  | -21.5% (inactive) | 
O=C(c1cccc(Cl)c1F)N1CCN(Cc2cccc(Nc3nccs3)n2)CC1 | 1.03 µM (active) |  | 
C=C(C)C(=O)O[C@H]1CC2=CC(C/C(C)=C\[C@H]3OC(=O)C(=C)[C@H]13)OC2=O (some centres undefined) | 4.53 µM (active) |  | 
CC(=O)O[C@@H]1[C@H](O)[C@@H](O[C@@H]2O[C@@H](C)[C@H](O[C@@H]3OC[C@@H](O)[C@H](O[C@@H]4OC[C@@H](O)[C@H](O)[C@H]4O)[C@H]3O)[C@@H](O[C@@H]3O[C@H](CO)[C@@H](O)[C@H](O)[C@H]3O)[C@H]2O)[C@H](OC(=O)[C@]23CCC(C)(C)C[C@H]2C2=CCC4[C@@]5(C)CC[C@H](O[C@@H]6O[C@H](C(=O)O)[C@@H](O)[C@H](O[C@@H]7OC[C@@H](O)[C@H](O)[C@H]7O)[C@H]6O[C@@H]6O[C@H](CO)[C@H](O)[C@H](O)[C@H]6O)[C@@](C)(C=O)C5CC[C@@]4(C)[C@]2(C)CC3)O[C@@H]1C (some centres undefined) |  | -5.31% (inactive) | 
O=C(Nc1ccc(S(=O)(=O)C(F)(F)F)cc1)C1=CCN(c2ncccc2C(F)(F)F)CC1 | 8.2 µM (active) |  | 
C[C@H]1C(=O)N2c3ccccc3[C@@]3(O)C[C@@H]4C(=O)N[C@](C)(c5nc6ccccc6c(=O)n54)N1[C@@H]23 |  | -0.775% (inactive) | 
